The compounds below were run on T1, YANK1. Settings: concentration: 1 μM, replicates: in singlicate; n = 1.
T1 construct: gene STK32A
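Note: KINOMEscan kinase panel screen.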

SMILES | %Inh
O=C(NCCNc1ccnc(Nc2ccc(F)cc2)n1)Nc1ccc2c(c1)OCO2 [GSK1379882] | 0%
O=C(NCc1cccs1)c1cc(C(=O)c2c(Cl)cccc2Cl)c[nH]1 [GW823670] | 0%
Cc1ccc(-c2ccc3c(ccc4sc5c(c43)NC[C@@H](C)N=C5N(C)C)n2)cn1 | 0%
Cc1cc(Nc2nc(-c3cccc(C)n3)nc3ccccc23)ccn1 [GW872411] | 0%
Nc1nc(-c2ccccc2F)c(-c2ccnc3ccccc23)s1 [GW560459] | 39%
COc1ccc(-c2cc3c(C)nc(N)nc3n([C@H]3CC[C@H](O)CC3)c2=O)cn1 | 0%
OCCCNc1nccc(-c2c(-c3cccc(C(F)(F)F)c3)nn3cc(C(F)(F)F)ccc23)n1 [GW630813] | 0%
CN(C)c1cc(-c2ccc3c(N)n[nH]c3c2)nc(N)n1 [GSK2219329] | 7%
Cl.c1ccc(Cn2cnc3cc(Nc4ncnc5ccccc45)ccc32)cc1 [GW272142] | 0%
Cc1cccc(-c2cc(-c3c[nH]nc3-c3ccccn3)ccn2)c1 [GW679395] | 0%
CCC(=O)c1c(-c2ccccc2)c2cc(Cl)ccc2c(=O)n1Cc1cc(S(C)(=O)=O)n(CCC(C)(C)O)n1 | 19%
Cc1nnc(-c2ccc(C)c(-c3ccc(C(=O)O)cc3)c2)o1 [GW608005] | 0%
COc1cc2nccc(Nc3ccc(OCc4ccc(NC(C)=O)cc4)cc3)c2cc1OC.Cl [GW440135] | 0%
COC(=O)c1c(-c2ccccc2)c2cc(Br)ccc2c(=O)n1Cc1ccc(NC(=O)CCC(=O)O)cc1 | 0%
Cc1nc(N(C)[C@H]2CN(C(=O)CC#N)CC[C@H]2C)c2cc[nH]c2n1 | 0%
COc1cc2ncn(-c3cc(OCc4ccncc4)c(C(N)=O)s3)c2cc1OC [GSK336313] | 8%
CCC(=O)c1c(-c2ccccc2)c2cc(Cl)ccc2c(=O)n1Cc1cc(S(C)(=O)=O)n(CC(N)=O)n1 | 0%
CCS(=O)c1ccc(-c2coc3ccc(-c4nnc(C)o4)cc23)cc1 (stereo not drawn) | 5%

SMILES | %Inh
COc1ccc(-c2cc3c(C)nc(N)nc3n([C@H]3CC[C@H](OCCO)CC3)c2=O)cn1 | 14%
CC(C)(C)c1ccc(C(=O)Nc2cn3cc(-c4ccccc4)ccc3n2)cc1 | 0%
COc1cc(Nc2nccc(N3CCC(NC(=O)C4COc5ccccc5O4)C3)n2)cc(OC)c1OC (stereo not drawn) [GSK1379761] | 9%
CN1C(=O)C(Nc2ccccc2)=C(c2ccccc2)C1=O [SB-300079] | 0%
COc1ccc(-n2cnc3c(N)ncnc32)cc1 [SKF-97236] | 0%
CCc1ccc(-c2ccc3c(c2)-c2nn(C)cc2S(=O)(=O)N3C)cc1 | 0%
Cc1ccc(Oc2ccc(Nc3ncnc4cc[nH]c34)cc2C)cn1 | 5%
O=C(Nc1n[nH]c2nc(-c3ccccc3)c(Br)cc12)C1CC1 [SB-708998] | 7%
Cc1ccccc1COc1cc(-n2cnc3cc(Cl)ccc32)sc1C(N)=O [GW813349] | 14%
COc1cc(OC)cc(-c2cc3cnc(N)nc3nc2NC(=O)NC(C)(C)C)c1 | 11%
COc1cc(Nc2nccc(N3CCC(NC(=O)C(C)c4ccc(Cl)cc4)C3)n2)cc(OC)c1OC (stereo not drawn) [GSK1379757] | 0%
CCCC(=O)Nc1n[nH]c2ncc(-c3cccc4ccccc34)cc12 [SB-642057] | 0%
COc1ccc(-c2coc3ccc(-c4nnc(SCc5cccc(C#N)c5)o4)cc23)cc1 | 21%
Cc1nnc(-c2ccc3ncn(-c4ccc(S(C)=O)cc4)c3c2)o1 (stereo not drawn) | 0%
O=C1NC(=O)C(c2ccccc2)=C1Nc1cccc(O)c1 [SB-390534] | 0%
Nc1ncnc2c1ncn2-c1cccc2ccccc12 [SKF-97184] | 0%
COc1ccc(Nc2nccc(N3CCC(NS(=O)(=O)c4ccc(NC(C)=O)cc4)C3)n2)cc1 (stereo not drawn) [GSK1379729] | 8%
COc1cc2ncn(-c3cc(OCc4ccc(S(C)(=O)=O)cc4)c(C(N)=O)s3)c2cc1OC [GW869979] | 7%

From publication PMC5540273 (PLoS ONE, 2017)
